Structures are written as SMILES. In all, about 69,000 compounds went through this assay and about 420 (0.61%) showed an effect of 50% or more. This is one part of a sample in which strong results are shown more often than they occur.

For this test, the target named is T1, Histidine--tRNA ligase (Leishmania infantum) (UniProt A4I591).
T1 sequence (whole entry): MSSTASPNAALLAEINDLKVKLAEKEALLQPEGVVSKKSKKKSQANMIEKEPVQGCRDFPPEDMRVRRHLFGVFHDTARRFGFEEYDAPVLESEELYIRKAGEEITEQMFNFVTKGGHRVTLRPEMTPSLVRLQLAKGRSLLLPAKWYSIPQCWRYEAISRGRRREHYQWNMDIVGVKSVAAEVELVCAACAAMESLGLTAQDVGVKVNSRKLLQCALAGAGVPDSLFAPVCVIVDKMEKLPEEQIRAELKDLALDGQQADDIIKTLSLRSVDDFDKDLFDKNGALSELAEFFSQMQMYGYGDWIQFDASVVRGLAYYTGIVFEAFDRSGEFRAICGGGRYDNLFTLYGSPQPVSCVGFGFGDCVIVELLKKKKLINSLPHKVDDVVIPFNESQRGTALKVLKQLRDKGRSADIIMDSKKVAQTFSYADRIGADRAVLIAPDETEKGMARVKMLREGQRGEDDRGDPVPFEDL
In words: Leishmania infantum Histidine tRNA synthetase (LdHisRS). In kind it is functional. Set-up: scale not given: in the data most compounds retested in dose-response had high values. The following applies: 30 µM.
`O=C1[C@@H]2CCN(C3CCC3)C[C@@H]2OCCN1Cc1ccncc1`: the Percent Effect stood at 17.2%.

As for `COc1ccc2c(c1)c(C(=O)Nc1nnn[nH]1)cn2C(C)C`, the Percent Effect stood at 52.1%. Turning to `O=C1[C@H]2CN(Cc3ccccn3)C[C@H]2CN1c1ccsc1`, the Percent Effect stood at 6.42%. In the case of `Cc1noc(C)c1CN1CC[C@H]2OCC[C@@]2(C(=O)N2CCCO2)C1`, the Percent Effect is 17.6%. For the compound `O=C1[C@H]2CN(CC3CC3)C[C@H]2CN1c1ccsc1`, the Percent Effect was 3.01%. As for `CN1C(Cn2cccn2)C[C@@H]2CN(Cc3cccnc3)CC[C@@H]21` (stereo not given in full), the figure is 13.7%; as for `Clc1cc(CN2CCCN3CCCC3C2)c2ncccc2c1` (stereo not given), 62.9%.

Take `CNC(=O)[C@H]1C[C@@H]2CN(c3cc(OC)ncn3)C[C@@H]2N1C(C)C`: the Percent Effect is -7.02%. As for `CCNCCc1nc2cc(F)ccc2[nH]1`, the Percent Effect was 25.8%. On to `COc1ccc(CCN)cc1-c1ccc(C(N)=O)cc1`, for which the Percent Effect came to 71.8%. Consider `COc1ccc(CCN)cc1-c1ccc(O)cc1`, for which the Percent Effect turned out to be -4.22%. Regarding `COc1ccc2c(c1)c(C(=O)Nc1nnn[nH]1)cn2C`, the Percent Effect turned out to be 18.8%.

In the case of `CNc1ncccc1CN1CCN2CCN(C)CC2C1` (stereo not given), the Percent Effect is 6.33%. `c1cc(COC[C@]23COC[C@H]2CN(Cc2ccsc2)C3)ccn1`: the Percent Effect was 10.1%. With `COc1ccc(CCN)cc1-c1ccc(S(C)(=O)=O)cc1`, the Percent Effect was determined as 23.9%. Turning to `COc1ccc2c(c1)c(C(=O)Nc1n[nH]c(C(C)C)n1)cn2C(C)C`, the Percent Effect came out at 22.9%. As for `CNCCc1nc2cc(Cl)ccc2[nH]1`, the figure is 14.6%; as for `CNCCc1nc2cc(F)ccc2[nH]1`, 55.3%; as for `Cc1cccc2cc(CN3CCCN4CCC[C@H]4C3)c(=O)[nH]c12`, 17.5%. As for `c1cnc(N2CCO[C@H]3CN(CC4CCOCC4)C[C@H]32)nc1`, the Percent Effect was found to be 11.7%.

Source of the values: ChEMBL document CHEMBL3988442, “University of Dundee, Small-Polar-MMV Screening Library” (2021).
